Laboratory results reported in PubChem BioAssay (EPA / NIEHS).
Results filed as inconclusive are left out. Activity calls are given as the source filed them. How the source made its calls: active means hit-call score of the fitted dose curve at least 0.9, where 1 is the maximum; inconclusive means response in the unintended direction; inactive means score below 0.9.

Target: Oxysterols receptor LXR-beta (Homo sapiens) (UniProt P55055)
Sequence (P55055 whole entry, looked up): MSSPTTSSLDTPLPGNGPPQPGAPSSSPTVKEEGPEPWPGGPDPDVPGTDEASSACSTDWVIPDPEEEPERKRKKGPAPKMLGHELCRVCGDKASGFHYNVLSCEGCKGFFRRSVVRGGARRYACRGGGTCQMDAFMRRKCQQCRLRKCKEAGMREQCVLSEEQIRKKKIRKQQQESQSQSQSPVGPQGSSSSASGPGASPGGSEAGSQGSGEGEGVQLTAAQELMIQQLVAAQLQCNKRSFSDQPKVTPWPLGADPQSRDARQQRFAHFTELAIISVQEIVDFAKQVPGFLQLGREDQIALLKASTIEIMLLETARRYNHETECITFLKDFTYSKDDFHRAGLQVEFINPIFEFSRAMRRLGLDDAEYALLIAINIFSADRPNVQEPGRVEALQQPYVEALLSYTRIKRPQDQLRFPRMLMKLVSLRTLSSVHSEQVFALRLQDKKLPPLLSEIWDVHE
Assay: ATG_LXRb_TRANS: Attagene TRANS-FACTORIAL HepG2 Assay for human Liver X Receptor beta (LXRb) (AID 2282981)
Conditions: HepG2 Attagene TRANS GAL4-LXRb reporter, mRNA
How it was run: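 Cells: HepG2, transiently transfected with GAL4-UAS reporter units plus LXRb-Gal4 fusion. Treatment: 24 h. Detection: reporter mRNA by RT-PCR, 6-FAM labelling, HpaI digestion, capillary electrophoresis.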
In the case of `Brc1ccccn1`, the outcome is reported as “inactive”.
With `O=C(Cl)C(F)(F)C(F)(F)C(F)(F)C(F)(F)C(F)(F)C(F)(F)C(F)(F)F` the outcome was “inactive”.
With `CC(C)(C)C(=O)C1C(=O)c2ccccc2C1=O` the outcome was “inactive”.
In the case of `O=C(F)C1(F)C(F)(F)C(F)(F)C(F)(F)C(F)(F)C1(F)F`, the outcome is reported as “inactive”.
For `CCN(CC)c1ccc(C=O)cc1`, the outcome was “inactive”.
In the case of `O=C=Nc1cccc2c(N=C=O)cccc12`, the outcome is reported as “inactive”.
For `C#CC(O)CCC` (configuration not stated), the outcome was “inactive”.
In the case of `CC1=CCC(=O)O1`, the outcome is reported as “inactive”.
For `N#CCCOCCC#N`, the outcome was “inactive”.
With `O=C=NCc1cccc(CN=C=O)c1` the outcome was “inactive”.
For `CCN(CCO)S(=O)(=O)C(F)(F)C(F)(F)C(F)(F)C(F)(F)C(F)(F)C(F)(F)C(F)(F)C(F)(F)F`, the outcome was “inactive”.
In the case of `CC(C)(C)c1cc(CCC(=O)OCC(COC(=O)CCc2cc(C(C)(C)C)c(O)c(C(C)(C)C)c2)(COC(=O)CCc2cc(C(C)(C)C)c(O)c(C(C)(C)C)c2)COC(=O)CCc2cc(C(C)(C)C)c(O)c(C(C)(C)C)c2)cc(C(C)(C)C)c1O`, the outcome is reported as “inactive”.
In the case of `O=C1c2c(O)ccc(Nc3ccc(CCO)cc3)c2C(=O)c2c([N+](=O)[O-])ccc(O)c21`, the outcome is reported as “inactive”.
With `O=C(O)C(F)(F)C(F)(F)C(F)(F)C(=O)O` the outcome was “inactive”.

Target: Hepatocyte nuclear factor 4-alpha (Homo sapiens) (UniProt P41235)
Sequence (P41235 whole entry, looked up): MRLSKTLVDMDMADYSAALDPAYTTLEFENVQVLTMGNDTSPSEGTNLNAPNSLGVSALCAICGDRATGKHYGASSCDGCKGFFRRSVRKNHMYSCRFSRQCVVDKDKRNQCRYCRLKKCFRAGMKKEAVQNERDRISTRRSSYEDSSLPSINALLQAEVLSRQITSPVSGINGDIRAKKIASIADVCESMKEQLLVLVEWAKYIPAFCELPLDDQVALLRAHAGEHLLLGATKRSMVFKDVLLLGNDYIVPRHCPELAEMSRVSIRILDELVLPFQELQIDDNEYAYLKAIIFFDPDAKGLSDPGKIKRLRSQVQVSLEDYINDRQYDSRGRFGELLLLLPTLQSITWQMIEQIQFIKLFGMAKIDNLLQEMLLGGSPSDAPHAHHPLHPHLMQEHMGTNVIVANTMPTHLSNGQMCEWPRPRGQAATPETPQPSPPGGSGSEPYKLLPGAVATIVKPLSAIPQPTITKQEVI
Assay: ATG_HNF4a_TRANS: Attagene TRANS-FACTORIAL HepG2 Assay for human Hepatocyte Nuclear Factor 4 alpha (HNF4a) (AID 2282982)
Conditions: HepG2 HNF4a transactivation reporter, mRNA readout
How it was run: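 Transfected HepG2 reporter cells are dosed for 24 h; reporter RNA is reverse-transcribed, amplified, fluorescently labelled and HpaI-digested before CE sizing. Positive-direction fit against DMSO.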
In the case of `COCCC(=O)OC`, the outcome is reported as “inactive”.
In the case of `CCn1c2ccccc2c2ccccc21`, the outcome is reported as “inactive”.
With `CC(O)C#CC(C)O` (configuration not stated) the AC50 was 151 µM (active).
In the case of `Brc1ccccn1`, the outcome is reported as “inactive”.
With `NC(=O)C(F)(F)C(F)(F)C(F)(F)C(F)(F)C(N)=O` the outcome was “inactive”.
With `O=C1OC(=O)c2ccc3c4c(ccc1c24)C(=O)OC3=O` the outcome was “inactive”.
With `CC(C)(C)C(=O)C1C(=O)c2ccccc2C1=O` the outcome was “inactive”.
With `OCCCCC(F)(F)C(F)(F)C(F)(F)C(F)(F)F` the outcome was “inactive”.
In the case of `CCN(CC)c1ccc(C=O)cc1`, the outcome is reported as “inactive”.
For `O=C1C=CC(=O)N1c1ccccc1`, the outcome was “inactive”.
For `CC1=CCC(=O)O1`, the outcome was “inactive”.
In the case of `CC(C)OC(=O)COc1ccc(Cl)cc1Cl`, the outcome is reported as “inactive”.
With `NC(O)(C(F)(F)F)C(F)(F)F` the outcome was “inactive”.
In the case of `N#CCCOCCC#N`, the outcome is reported as “inactive”.
For `O=C=NCc1cccc(CN=C=O)c1`, the outcome was “inactive”.
For `CC(C)(C)c1cc(CCC(=O)OCC(COC(=O)CCc2cc(C(C)(C)C)c(O)c(C(C)(C)C)c2)(COC(=O)CCc2cc(C(C)(C)C)c(O)c(C(C)(C)C)c2)COC(=O)CCc2cc(C(C)(C)C)c(O)c(C(C)(C)C)c2)cc(C(C)(C)C)c1O`, the outcome was “inactive”.
With `CCCCOC(=O)[C@H](C)O` the outcome was “inactive”.
With `Cc1ccc(S(=O)(=O)C(I)I)cc1` the outcome was “inactive”.
With `O=C1c2c(O)ccc(Nc3ccc(CCO)cc3)c2C(=O)c2c([N+](=O)[O-])ccc(O)c21` the outcome was “inactive”.
For `CN(N=O)C(=O)N[C@@H]1[C@@H](O)[C@H](O)[C@@H](CO)O[C@@H]1O`, the outcome was “inactive”.
In the case of `O=C(O)C(F)(F)C(F)(F)C(F)(F)C(=O)O`, the outcome is reported as “inactive”.

Test system: not listed separately
Assay: ATG_M_06_TRANS: Attagene TRANS-FACTORIAL HepG2 Assay for M06 Transcription Factor (Internal Marker) (AID 2282983);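 further: reporter transcript level by RT-PCR then capillary electrophoresis fluorescence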
Conditions: HepG2 Attagene TRANS M06 internal marker reporter
How it was run: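 Measured by capillary electrophoresis of fluorescently labelled RT-PCR products, this endpoint reflects reporter mRNA in HepG2 cells harbouring exogenous NR-GAL4 reporter constructs after 24 h exposure, with DMSO as baseline.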
In the case of `O=C(c1ccccc1)c1ccc(Cl)cc1`, the outcome is reported as “inactive”.
In the case of `CCn1c2ccccc2c2ccccc21`, the outcome is reported as “inactive”.
For `CC(O)C#CC(C)O` (configuration not stated), the outcome was “inactive”.
With `Brc1ccccn1` the outcome was “inactive”.
In the case of `CC(C)OC=O`, the outcome is reported as “inactive”.
With `O=C(Cl)C(F)(F)C(F)(F)C(F)(F)C(F)(F)C(F)(F)C(F)(F)C(F)(F)F` the outcome was “inactive”.
With `NC(=O)C(F)(F)C(F)(F)C(F)(F)C(F)(F)C(N)=O` the outcome was “inactive”.
In the case of `O=C1OC(=O)c2ccc3c4c(ccc1c24)C(=O)OC3=O`, the outcome is reported as “inactive”.
In the case of `CC(C)(C)C(=O)C1C(=O)c2ccccc2C1=O`, the outcome is reported as “inactive”.
In the case of `OCCCCC(F)(F)C(F)(F)C(F)(F)C(F)(F)F`, the outcome is reported as “inactive”.
For `CCN(CC)c1ccc(C=O)cc1`, the outcome was “inactive”.
In the case of `N#Cc1ccccc1O`, the outcome is reported as “inactive”.
For `O=S(=O)(Cl)C(F)(F)C(F)(F)C(F)(F)C(F)(F)C(F)(F)C(F)(F)C(F)(F)C(F)(F)F`, the outcome was “inactive”.
For `C#CC(O)CCC` (configuration not stated), the outcome was “inactive”.
With `CC1=CC2C3C=CC(C3)C2C1C` (configuration not stated) the outcome was “inactive”.
For `O=C1C=CC(=O)N1c1ccccc1`, the outcome was “inactive”.
With `CC(C)Nc1ccc(NC(C)C)c2c1C(=O)c1ccccc1C2=O` the outcome was “inactive”.
With `NC(=O)C(F)(F)C(F)(F)C(F)(F)C(F)F` the outcome was “inactive”.
With `CC1=CCC(=O)O1` the outcome was “inactive”.
For `O=C(O)C(F)(F)OC(F)(F)C(F)(F)OC(F)(F)C(F)(F)OC(F)(F)F`, the outcome was “inactive”.
With `OCC(F)(F)C(F)(F)C(F)(F)CO` the outcome was “inactive”.
In the case of `NC(O)(C(F)(F)F)C(F)(F)F`, the outcome is reported as “inactive”.
With `N#CCCOCCC#N` the outcome was “inactive”.
With `O=C=NCc1cccc(CN=C=O)c1` the outcome was “inactive”.
In the case of `CCN(CCO)S(=O)(=O)C(F)(F)C(F)(F)C(F)(F)C(F)(F)C(F)(F)C(F)(F)C(F)(F)C(F)(F)F`, the outcome is reported as “inactive”.
With `COC(F)(C(F)F)C(F)(F)F` (configuration not stated) the outcome was “inactive”.
For `NCC(F)(F)C(F)(F)C(F)(F)C(F)(F)C(F)(F)C(F)(F)F`, the outcome was “inactive”.
With `CC(C)(C)c1cc(CCC(=O)OCC(COC(=O)CCc2cc(C(C)(C)C)c(O)c(C(C)(C)C)c2)(COC(=O)CCc2cc(C(C)(C)C)c(O)c(C(C)(C)C)c2)COC(=O)CCc2cc(C(C)(C)C)c(O)c(C(C)(C)C)c2)cc(C(C)(C)C)c1O` the outcome was “inactive”.
In the case of `Cc1ccc(S(=O)(=O)C(I)I)cc1`, the outcome is reported as “inactive”.
For `O=C1c2c(O)ccc(Nc3ccc(CCO)cc3)c2C(=O)c2c([N+](=O)[O-])ccc(O)c21`, the outcome was “inactive”.
With `CN(N=O)C(=O)N[C@@H]1[C@@H](O)[C@H](O)[C@@H](CO)O[C@@H]1O` the outcome was “inactive”.
With `O=C(O)C(F)(F)C(F)(F)C(F)(F)C(=O)O` the outcome was “inactive”.
